# Data reported in PubChem BioAssay AID620 (Sanford-Burnham Center for Chemical Genomics, 2007).
# Among all 87,000 compounds or so, about 360 (0.41%) were called active. The sample holds actives, similar compounds and a random draw of the others, so the mix is not that of the screen. Values without a mark were called inactive. No stated cut-off is given here; in the data, active means cytotoxicity above about 50%; inactive means the rest.
# Assay: cytotoxicity in HT1080 fibrosarcoma cells, cell-based, fluorescence readout (AID 620);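 further: cells exposed to compound overnight then 4 h with Alamar Blue; 0% = vehicle DMSO and 100% = killing control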
# Settings: HT1080 viability, at 10 µM, hits give high values
row,Compound,cytotoxicity
1,O=C(Nc1ccc(Cl)cc1)Nc1nccs1,61.1% (active)
2,CCCN1CC(C)C(OC(C)=O)(c2ccccc2)CC1C (stereo not given),1.2%
3,CCOC(=O)C1C(=O)NC23CCCC2C1c1ccccc1O3 (stereo not given),13.5%
4,CCCCn1c(=O)c(C(=O)NCc2ccncc2)c(O)c2ccccc21,4.9%
5,CC(=O)Nc1ccc(S(=O)(=O)NC(CC(=O)N2CCC3(CC2)OCCO3)C(C)C)cc1 (stereo not given),4.2%
6,C[C@H]1CCC[C@@H](O)CCC/C=C/c2cc(O)cc(O)c2C(=O)O1,12.8%
7,CC1=CC(=C2C(=O)NC(=S)NC2=O)C=C(C(F)(F)F)N1C,1.5%
8,O=c1c2ccccc2[nH]c(=S)n1-c1ccc2c(c1)OCO2,-0.8%
9,O=c1[nH]c2ccccc2n1C1CCN(CCCC(c2ccc(F)cc2)c2ccc(F)cc2)CC1,91.3% (active)
10,COc1ccc(C2C(C(=O)N3CCC4(CC3)OCCO4)c3cc(OC)c(OC)cc3C(=O)N2C)cc1 (stereo not given),-12.7%
11,Cc1nc2c(=O)n(C)c(=O)nc-2n(C)n1,103% (active)
12,COC(=O)CC1NC2CCCCC2NC1=O (stereo not given),3.2%
13,CCC(=Nc1ccc2c(c1)CCC2)c1c(O)n(C2CCCCC2)c(=O)[nH]c1=O,-1.6%
14,COc1ccccc1N1C(=O)NC(=O)C(CCc2ccncc2)(CCc2ccncc2)C1=O,-6.4%
15,C[C@H]1CCCC(=O)CCC/C=C/c2cc(O)cc(O)c2C(=O)O1,-0.7%
16,CON(C)C(=O)Nc1ccc(Cl)cc1,1.8%
17,COc1ccc(C2NCc3ccc4c(c3-n3cccc32)OCO4)cc1O (stereo not given),67.8% (active)
18,C[C@H]1CCC/C=C/C2C[C@H](O)CC2[C@H](O)/C=C/C(=O)O1 (stereo not given in full),83.3% (active)
19,CCC(=NC1CC1)c1c(O)n(C2CCCCC2)c(=O)[nH]c1=O,15.1%
20,COc1cccc(OC)c1C1=NCC(=O)Nc2c1oc1ccc(Br)cc21,64.8% (active)

row,Compound,cytotoxicity
1,Cc1cccc(-n2c(O)c(C=NCCCN3CCOCC3)c(=O)[nH]c2=O)c1C,-0.3%
2,O=C1CC(N2CCC(n3c(=O)[nH]c4ccccc43)CC2)C(=O)N1c1ccc(F)cc1 (stereo not given),2%
3,CCN(CC)c1ccc(N=Cc2c(O)n(-c3ccc(OC)cc3)c(=O)[nH]c2=O)cc1,0.4%
4,O=C(CN1C2CCC1CC(O)(c1cccnc1)C2)Nc1ccc2c(c1)OCO2 (stereo not given),2.5%
5,COC(=O)[C@@H]1[C@@H](C(=O)OC)C2(c3ccccc3-c3ccccc32)N(c2ccc(Cl)cc2)N1C#N,2.6%
6,c1cc2n(c1)-c1c(ccc3c1OCO3)CNC2c1ccc2c(c1)OCO2 (stereo not given),3.4%
7,COC(=O)C1CN(C#N)N(c2ccc(Cl)cc2)C12c1ccccc1-c1ccccc12 (stereo not given),84.3% (active)
8,O=C1CN=C(c2ccccc2)c2oc3ccc(Br)cc3c2N1,8.1%
9,CC(=O)c1cccc(NC2=NCC(C)S2)c1 (stereo not given),1.4%
10,CCOP(=O)(C#CC(C)(C)C)C(O)(c1ccccc1)C(F)(F)F (stereo not given),6.8%
11,CCOC(=O)C1SC2(C(F)F)CC1(O)c1c(c(OC)c3occc3c1OC)O2 (stereo not given),5.2%
12,CCOC(=O)c1c(C)n(CCN2CCN(C)CC2)c2ccc(OC)cc12,9.6%
13,COc1ccc(C2NCc3ccc4c(c3-n3cccc32)OCO4)cc1OC (stereo not given),-2.8%
14,COc1ccc(CCNC(C)CCc2ccc(OC)cc2)cc1 (stereo not given),-9.1%
15,CCC(=NCCc1c[nH]c2ccccc12)c1c(O)n(C)c(=O)n(C)c1=O,3.2%
16,COC(=O)C[C@]1(C(=O)OC)CN(C#N)N(c2ccc(Cl)cc2)C12c1ccccc1-c1ccccc12,93.9% (active)
17,OC1(CN2CCOCC2)C2CC3CC(C2)CC1C3 (stereo not given),-20.1%
18,CC(C)CCP(=O)(O)c1ccccc1,0.8%
19,C=CCn1c(O)c(C=NCCCOc2ccc(CC)cc2)c(=O)[nH]c1=S,-6.1%
20,O=C1CC(N2CCC(n3c(=O)[nH]c4ccccc43)CC2)C(=O)N1Cc1ccccc1 (stereo not given),13.4%
